Measured values taken from PubChem BioAssay (Tox21).
Inconclusive results are not listed. Values without a mark were called inactive. Active and inactive are the calls of the source. Calls come from the whole dose curve; as a rule, active = well fitted cell-killing curve with a large enough effect in the repeat runs; inconclusive = weak or mixed curves, or effect the other way; inactive = no such curve, though single readings can be large or run the other way.

Assay: qHTS assay to identify small molecule antagonists of the glucocorticoid receptor (GR) signaling pathway - cell viability counter screen (AID 720693); note: nearly all actives have a fitted effect of over 55% in size
Conditions: GR-bla HeLa viability, CellTiter-Glo luminescence, 18 h, with 5 nM dexamethasone present; series mostly up to 58.5 µM; viability change, negative = cytotoxic: at the top concentration
From the text: National Center for Advancing Translational Sciences [NCATS]
NIH Chemical Genomics Center [NCGC]
U.S. Environmental Protection Agency [EPA]
National Institutes of Environmental Health Sciences [NIEHS]
National Toxicology Program [NTP]
U.S. Food and Drug Administration [FDA]
The Glucocorticoid receptor (GR) is one of the members of the nuclear receptor family of ligand-dependent transcription factors. GR plays a critical role in carbohydrate, protein and lipid metabolisms and programmed cell death. CellSensor GR-bla HeLa cell line (Invitrogen) contains a beta-lactamase reporter gene under the control of the glucocorticoid response element stably integrated into HeLa cells, a cervical cancer cell line that expresses glucocorticoid receptor. The activation of the reporter gene under culture conditions can be detected by fluorescence intensity. This cell line has been used to screen the Tox21 10K compound library and to identify the compounds that inhibit the GR signaling. The cytotoxicity of the Tox21 compound library against the GR-bla HeLa cell line was tested in parallel by measuring the cell viability using CellTiter-Glo assay in the same wells.
Tox21 Assay Protocol Summary:
The GR-bla HeLa cells were dispensed at 1500 cells/5 ul/well in 1536-well black wall/clear bottom plates using a Multidrop Combi (ThermoFisher Scientific, Waltham, MA) dispenser. After the assay plates were incubated at a 37 C/5% CO2 incubator for 4 hours, 23 nL of compounds dissolved in DMSO, positive controls or DMSO only was transferred to the assay plate by a pintool station (Kalypsys, San Diego, CA), followed by addition of 1 uL of dexamethasone (5 nM, final concentration in the well). The plates were incubated at 37 C for 18 hours. After 1 uL of LiveBLAzerTM B/G FRET substrate was added using a Flying Reagent Dispenser (Aurora Discovery, San Diego, CA), the plates were incubated at room temperature (RT) for 2 hours, and fluorescence intensity was measured by an Envision plate reader (PerkinElmer, Shelton, CT). After measurement of bla assay, 3 ul CellTiter-Glo (Promega, Madison, WI) was added to measure the cytotoxicity and the plates were then incubated at RT for 30 min. The luminescence was measured using a ViewLux (Perkin Elmer) plate reader.
% is set by controls: 0 for no effect and ±100 for the full control effect.

| SMILES | viability change, negative = cytotoxic | outcome |
| --- | --- | --- |
| COc1c2occc2c(OC)c2c(=O)cc(C)oc12 | -3.78% [at 27 µM] |  |
| OCC1CCC(CO)CC1 (stereo not given) | 7.83% [at 78.9 µM] |  |
| Cc1cc(C)c(C(=O)O)c(C)c1 | -15.9% |  |
| CCCCCCCCCCOC(C)=O | 13.1% |  |
| C=CC(=O)CCCCC | -0.513% [at 78.9 µM] |  |
| CC(C)OC(=O)OCOP(=O)(CO[C@H](C)Cn1cnc2c(N)ncnc21)OCOC(=O)OC(C)C |  | inactive |
| COc1nc(N)nc2nc[nH]c12 | 4.68% |  |
| OCCN1CCOCC1 | -5.21% |  |
| O=NN(CCCl)C(=O)NC1CCCCC1 | -7.26% |  |
| C=CCOC(=O)CCCCCC | 5.83% |  |
| CC12CCC(C1)C(C)(C)C2O (stereo not given) | -0.787% |  |
| CCc1occc(=O)c1O | -6.73% |  |
| CCCCCC/C=C/C(=O)OC | -13.6% |  |
| C/C=C(\C)C(C)=O | 4.93% |  |
| CC(=O)CCc1ccc(OC(C)=O)cc1 | -2.29% |  |
| CCC(C)C(=O)OCCc1ccccc1 (stereo not given) | 2.07% |  |
| C[C@]12CCC(=O)C=C1CC[C@H]1[C@@H]3CC[C@](O)(C(=O)CO)[C@@]3(C)C[C@H](O)[C@@]12F |  | inactive |
| COc1cc2c(cc1OC)C(=O)C(CC1CCN(Cc3ccccc3)CC1)C2 (stereo not given) | -0.607% |  |
| O=C(CN1CCNCC1)NC1CCCCC1 | -0.0717% |  |
| OCC(O)CN1CCN(c2ccccc2)CC1 (stereo not given) | -1.94% |  |

| SMILES | viability change, negative = cytotoxic | outcome |
| --- | --- | --- |
| N#CCC(=O)NN | 3.04% |  |
| C=C(C)[C@@H]1CC=C(C)CC1 | 9.49% |  |
| CCC[C@@H]1C[C@@H](C(=O)N[C@@H]([C@H]2O[C@H](SC)[C@H](O)[C@@H](O)[C@H]2O)[C@@H](C)O)N(C)C1 | 11.6% |  |
| Cc1c(NC(=O)c2cccnc2)c(=O)n(-c2ccccc2)n1C | -0.222% [at 27 µM] |  |
| CC(=O)OC(C)=O | 12% [at 78.9 µM] |  |
| c1ccc2c(CC3=NCCN3)cccc2c1 |  | inactive |
| O=C1CCCCO1 | -1.84% |  |
| CC(C)C1OCCN1CCOC(=O)NCCCCCCNC(=O)OCCN1CCOC1C(C)C (stereo not given) | -5.24% |  |
| NCCOCCN | 7.22% |  |
| CCn1cc(C(=O)O)c(=O)c2cnc(N3CCCC3)nc21 | -8.34% [at 27 µM] |  |
| CN1C[C@@H]2C[C@H]1CN2c1cc2c(cc1F)c(=O)c(C(=O)O)cn2C1CC1 | -0.927% |  |
| CCCCCC(C)O (stereo not given) | -8.07% |  |
| CC(=O)Nc1ccc(OC(=O)c2ccccc2OC(C)=O)cc1 | 6.34% |  |
| CCC(=O)c1c(O)cc(O)cc1O | 5.72% |  |
| O=C(O)CCCCCC(=O)O | 11% [at 78.9 µM] |  |
| Cn1c(=O)c2[nH]c(Br)nc2n(C)c1=O | -3.29% |  |
| CCCCCCCCCOC(=O)c1ccccc1C(=O)OCCCCCCCCC | -3.96% |  |
| C=Cc1ccc(C(C)(C)C)cc1 | -6.1% |  |
| Cn1c(=O)c2c(ncn2CCO)n(C)c1=O | 11.4% |  |
| N[C@@H](Cc1ccc(O)cc1)C(=O)O | 11.1% |  |
